Here are results for 38 molecules from the supplement of paper PMC12024529.

The test system of the assay is HEK293 WT BDD-FVIII-Gluc. The assay is described as follows: secreted FVIII-Gluc luciferase Z-score vs DMSO control; higher = more FVIII-Gluc secretion. As to conditions: 5 µM. On the procedure: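 Natural plant-compound library (480 compounds, ST catalogue IDs) screened on HEK293 cells stably expressing WT BDD-FVIII-Gaussia luciferase fusion at 5 µM. Secreted Gluc activity in the medium is given as a Z-score relative to DMSO controls.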
With `CN1C(=O)CC[C@H]1c1cccnc1`, the “secreted FVIII-Gluc luciferase Z-score” value is -0.0585. To `O=c1c(O)c(-c2ccc(O)cc2)oc2ccc(O)cc12` belongs 0.433; to `NC(Cc1cnc[nH]1)C(=O)O` (stereo not drawn), 0.443. To `C[C@@H]1C(=O)O[C@H]2[C@@H](O)[C@@]34[C@H]5CC(C(C)(C)C)[C@]36[C@@H](OC(=O)[C@@H]6O)O[C@@]4(C(=O)O5)[C@@]12O` (stereo partly drawn) belongs 0.119. To `OC1CCC2Cc3ccccc3N=C12` (stereo not drawn) belongs -0.361. Regarding `O=c1cc(-c2ccccc2)oc2cccc(O)c12`, the “secreted FVIII-Gluc luciferase Z-score” value was -0.455. Under `Nc1ccccc1C(=O)CC(N)C(=O)O` (stereo not drawn) stands -1.11; under `COc1c2occc2cc2ccc(=O)oc12`, 0.821; under `Cc1c(C)c2c(c(C)c1OC(=O)CCC(=O)O)CC[C@@](C)(CCC[C@H](C)CCC[C@H](C)CCCC(C)C)O2`, 0.648.

As for `CCC12CCCN3CCc4c(n(c5ccccc45)C(O)(C(=O)OC)C1)C32` (stereo not drawn), the “secreted FVIII-Gluc luciferase Z-score” value came out at 0.301.

Regarding `COc1ccc2c3c1O[C@H]1C[C@@H](O)C=C[C@@]31CCN(C)C2`, the “secreted FVIII-Gluc luciferase Z-score” value was determined as 0.615. For `CC(=O)OCC1OC(Oc2cc(OC(C)=O)c3c(=O)cc(-c4ccc(OC(C)=O)c(OC(C)=O)c4)oc3c2)C(OC(C)=O)C(OC(C)=O)C1OC(C)=O` (stereo not drawn), the “secreted FVIII-Gluc luciferase Z-score” value is -0.756. In the case of `O=C1OC(C(O)CO)C(O)=C1O` (stereo not drawn), the “secreted FVIII-Gluc luciferase Z-score” value was 0.497. For `Cc1ccc2oc(-c3ccccc3)c(O)c(=O)c2c1`, the “secreted FVIII-Gluc luciferase Z-score” value is 1.13. As to `Nc1nc2c(ncn2[C@H]2C[C@H](O)[C@@H](COP(=O)(O)O)O2)c(=O)[nH]1`, the “secreted FVIII-Gluc luciferase Z-score” value was 0.653.

Turning to `COc1cc2c(cc1OC)C(=O)Cc1ccc3c(c1CN(C)CC2)OCO3`, the “secreted FVIII-Gluc luciferase Z-score” value was found to be 0.000104. With `COc1cc2c(cc1OC)C(=O)N(C)CC2`, the “secreted FVIII-Gluc luciferase Z-score” value was found to be 0.547. As to `COc1ccc2c(c1OC)C(=O)O[C@H]2[C@H]1c2c(cc3c(c2OC)OCO3)CCN1C`, the “secreted FVIII-Gluc luciferase Z-score” value was determined as 0.932. For the molecule `CC(C=CC1=C(C)CCCC1(C)C)=CC=CC(C)=CCO`, the “secreted FVIII-Gluc luciferase Z-score” value was 0.89. In the case of `C=C1CCC(O)C/C1=C\C=C1/CCCC2(C)C1CCC2C(C)CCCC(C)C` (stereo not drawn), the “secreted FVIII-Gluc luciferase Z-score” value was -1.24.

Consider `OC[C@H]1O[C@@H](n2cnc3c(NCc4ccco4)ncnc32)[C@H](O)[C@@H]1O`, for which the “secreted FVIII-Gluc luciferase Z-score” value is -1.03. To `COC1C(O)C(O)C(O)C(O)C1O` (stereo not drawn) belongs 0.358; to `O=C(O)C1(O)CC(O)C(O)C(O)C1` (stereo not drawn), 0.456; to `COc1cccc(-c2oc3ccccc3c(=O)c2O)c1`, 0.776. `Cc1c(-c2c(C)c(=O)c3c(C(C)C)c(=O)c(=O)c(C=O)c-3c2=O)c(O)c2c(C=O)c(O)c(O)c(C(C)C)c2c1O`: the “secreted FVIII-Gluc luciferase Z-score” value is -0.893. As to `C1CCN2CC3CC(CN4CCCC[C@H]34)C2C1` (stereo partly drawn), the “secreted FVIII-Gluc luciferase Z-score” value came out at 1.22. As to `COc1cc([C@@H]2c3cc4c(cc3C(OC3OC5COC(C)OC5C(O)C3O)C3COC(=O)[C@@H]32)OCO4)cc(OC)c1O` (stereo partly drawn), the “secreted FVIII-Gluc luciferase Z-score” value was -6.37.

In the case of `COc1cc2ccc(=O)oc2c(O)c1OCC=C(C)C`, the “secreted FVIII-Gluc luciferase Z-score” value was -0.0513. As for `C=CC(C)(O)CCCC(C)CCCC(C)CCCC(C)C` (stereo not drawn), the “secreted FVIII-Gluc luciferase Z-score” value worked out at 0.179. Take `C/C(=C\CNc1ncnc2nc[nH]c12)CO`: the “secreted FVIII-Gluc luciferase Z-score” value was 0.549. With `CCC(=O)OCC(=O)[C@@]1(OC(=O)CC)[C@@H](C)C[C@H]2[C@@H]3CCC4=CC(=O)C=C[C@]4(C)[C@@]3(F)[C@@H](O)C[C@@]21C`, the “secreted FVIII-Gluc luciferase Z-score” value was determined as 3.76.

As for `COc1ccc(-c2coc3cc(O)ccc3c2=O)cc1`, the “secreted FVIII-Gluc luciferase Z-score” value is 0.632. On to `COc1ccc2c(=O)c(-c3ccccc3)coc2c1`, for which the “secreted FVIII-Gluc luciferase Z-score” value is 1.15. For the molecule `C1CCN2C[C@H]3C[C@H](CN4CCCC[C@@H]34)[C@H]2C1`, the “secreted FVIII-Gluc luciferase Z-score” value amounted to 1.26. On to `COc1ccc(OC)c(C2Nc3ccccc3NC3=C2C(=O)CC(C)(C)C3)c1Br` (stereo not drawn), for which the “secreted FVIII-Gluc luciferase Z-score” value turned out to be 0.0362. For `COc1cc2c(cc1OC)-c1c(OC)c(OC)cc3ccnc(c13)C2=O`, the “secreted FVIII-Gluc luciferase Z-score” value was -0.583. Regarding `COc1cc(-c2cc(=O)c3ccccc3o2)ccc1O`, the “secreted FVIII-Gluc luciferase Z-score” value was found to be 1.57. Consider `Nc1ccn([C@@H]2O[C@H](CO)[C@@H](O)[C@H]2O)c(=O)n1`, for which the “secreted FVIII-Gluc luciferase Z-score” value is 1.12.
